We go through 9 molecules from PubChem BioAssay.

Test [1] is described as follows: optical density shifts of acrAB sulA E. coli – strain DRC41, OD650, 48 h, E. coli filamentation inducer project, primary screen (AID 1152).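 Also: E. coli MC1000 strain DRC41 lacking acrAB efflux pump and sulA.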 The following applies: higher = more signal, called active from +8 up or from −8 down.
Test [2] in a line: probe aLefty1 binding on compound microarray – biochemical, small-molecule microarray, 635/667 nm fluorescence, primary screen (AID 1153).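 Also: score merges spot fluorescence with signal-to-noise ratio from the scanned slide images.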 The following applies: higher = more signal.
Test [3] in a line: plasmodial surface anion channel blockers, osmotic lysis – cell-based, P. falciparum Indochina, OD700, 1 h, primary screen (AID 1154). The following applies: P. falciparum Indochina infected RBC osmotic lysis, higher = more signal, called active from +8 up or from −8 down.
Test [4] in a line: plasmodial surface anion channel blockers, osmotic lysis – cell-based, P. falciparum Indochina, OD700, 2 h, primary screen (AID 1155).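 Also: lysis reports solute entry through the parasite surface anion channel PSAC.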 The following applies: P. falciparum Indochina infected erythrocytes, higher = more signal, called active from +8 up or from −8 down.
A short description of test [5]: changes in parasitized red cell lysis, either direction – P. falciparum Indochina, OD700, 3 h, PSAC antagonist project, primary screen (AID 1156). The following applies: P. falciparum-infected erythrocytes, osmotic lysis, higher = more signal, called active from +8 up or from −8 down.
Test [6] in a line: plasmodial surface anion channel blockers, osmotic lysis – cell-based, P. falciparum Indochina, OD700, 18 h, primary screen (AID 1157). The following applies: P. falciparum Indochina infected erythrocytes, osmotic lysis OD700, 18 h; higher = more signal, called active from +8 up or from −8 down.
Test [7] in a line: S6 kinase pathway phospho-S6 level changes – cell-based, A549, cytoblot, luminescence, serum-stimulated, primary screen (AID 1158).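 Also: serum-stimulated A549 lung adenocarcinoma cells; signal is phosphorylated S6 detected by cytoblot immunostaining with HRP secondary.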 The following applies: 5 h, higher = more signal.
In test [8] the target is NADPH oxidase 2 (Homo sapiens) (UniProt P04839). As to the kind of experiment: compounds shifting NOX2 Amplex Red fluorescence – cell-based, HEK293-NOX2, PMA-stimulated, NOX inhibitor project, primary screen (AID 1159). Also: test concentration not given here. The following applies: 45 min, higher = more signal, called active from +8 up or from −8 down.
Chain of NADPH oxidase 2 (Homo sapiens) (P04839 whole entry, looked up): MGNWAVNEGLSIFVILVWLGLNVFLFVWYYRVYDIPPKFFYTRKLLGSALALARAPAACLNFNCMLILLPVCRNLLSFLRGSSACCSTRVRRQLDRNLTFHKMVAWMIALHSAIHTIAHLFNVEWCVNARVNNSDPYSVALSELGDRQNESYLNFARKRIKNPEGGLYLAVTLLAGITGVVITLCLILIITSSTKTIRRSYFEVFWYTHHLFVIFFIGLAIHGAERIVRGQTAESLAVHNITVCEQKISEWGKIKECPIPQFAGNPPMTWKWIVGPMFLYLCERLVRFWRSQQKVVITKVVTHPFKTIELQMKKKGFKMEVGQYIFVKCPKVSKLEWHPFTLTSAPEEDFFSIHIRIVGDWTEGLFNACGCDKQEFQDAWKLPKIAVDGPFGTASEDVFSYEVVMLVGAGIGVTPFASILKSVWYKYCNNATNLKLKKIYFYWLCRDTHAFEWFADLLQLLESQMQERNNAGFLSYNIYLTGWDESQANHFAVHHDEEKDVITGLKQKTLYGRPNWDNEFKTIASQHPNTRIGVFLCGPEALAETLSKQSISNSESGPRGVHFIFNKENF
Test [9] has as its target NADPH oxidase 4 (Homo sapiens) (UniProt Q9NPH5). As to the kind of experiment: compounds shifting NOX4 Amplex Red fluorescence – cell-based, HEK293-NOX4, tetracycline-induced, NOX inhibitor project, primary screen (AID 1160). The following applies: HEK293-NOX4, Amplex Red H2O2 fluorescence, 45 min; higher = more signal, called active from +8 up or from −8 down.
Test [10] concerns the target NADPH oxidase 5 (Homo sapiens) (UniProt Q96PH1). The test can be described thus: compounds shifting NOX5 Amplex Red fluorescence – cell-based, HEK293-NOX5, NOX inhibitor project, primary screen (AID 1161). The following applies: HEK293-NOX5, ionomycin, 45 min, higher = more signal.

The source made the active and inactive calls.

Chain of NADPH oxidase 4 (Homo sapiens) (Q9NPH5 whole entry, looked up): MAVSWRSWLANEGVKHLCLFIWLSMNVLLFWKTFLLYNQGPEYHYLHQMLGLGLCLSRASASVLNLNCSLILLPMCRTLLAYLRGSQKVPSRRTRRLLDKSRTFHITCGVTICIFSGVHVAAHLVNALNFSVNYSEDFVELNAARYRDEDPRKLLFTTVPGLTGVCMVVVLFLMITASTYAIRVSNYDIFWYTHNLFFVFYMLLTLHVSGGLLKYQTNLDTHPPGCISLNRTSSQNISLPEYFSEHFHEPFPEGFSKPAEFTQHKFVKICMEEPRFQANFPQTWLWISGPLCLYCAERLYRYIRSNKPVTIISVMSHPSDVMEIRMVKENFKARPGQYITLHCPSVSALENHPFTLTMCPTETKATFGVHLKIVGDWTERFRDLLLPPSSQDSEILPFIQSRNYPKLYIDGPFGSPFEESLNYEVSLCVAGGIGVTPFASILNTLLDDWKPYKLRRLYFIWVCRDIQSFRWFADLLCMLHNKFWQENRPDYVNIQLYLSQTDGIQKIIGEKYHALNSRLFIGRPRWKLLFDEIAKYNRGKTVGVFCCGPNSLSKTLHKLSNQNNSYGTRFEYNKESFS
Chain of NADPH oxidase 5 (Homo sapiens) (Q96PH1 whole entry, looked up): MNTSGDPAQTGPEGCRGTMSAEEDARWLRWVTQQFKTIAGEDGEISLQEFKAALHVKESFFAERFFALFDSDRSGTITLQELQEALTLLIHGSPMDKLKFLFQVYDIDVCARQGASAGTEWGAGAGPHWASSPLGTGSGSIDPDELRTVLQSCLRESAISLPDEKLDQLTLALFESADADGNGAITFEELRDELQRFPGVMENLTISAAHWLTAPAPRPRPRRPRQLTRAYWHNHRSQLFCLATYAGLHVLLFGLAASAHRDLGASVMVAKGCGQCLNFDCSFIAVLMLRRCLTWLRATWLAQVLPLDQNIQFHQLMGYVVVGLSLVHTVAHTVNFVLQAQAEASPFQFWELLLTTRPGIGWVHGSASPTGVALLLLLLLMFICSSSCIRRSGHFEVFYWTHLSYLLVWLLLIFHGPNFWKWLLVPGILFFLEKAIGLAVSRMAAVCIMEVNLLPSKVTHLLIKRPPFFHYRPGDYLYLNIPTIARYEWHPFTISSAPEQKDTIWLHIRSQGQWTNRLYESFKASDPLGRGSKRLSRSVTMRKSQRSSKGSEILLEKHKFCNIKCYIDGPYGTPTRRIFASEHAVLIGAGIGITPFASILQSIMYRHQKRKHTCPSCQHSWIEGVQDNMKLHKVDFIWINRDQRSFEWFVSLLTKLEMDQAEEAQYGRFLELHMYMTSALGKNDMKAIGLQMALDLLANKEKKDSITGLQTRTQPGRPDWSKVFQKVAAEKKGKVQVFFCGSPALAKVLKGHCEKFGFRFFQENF

`COCCOC(=O)N1C(=O)[C@@]2(c3cc(C#Cc4ccc(OC)cc4)ccc31)[C@H](c1ccccc1OCCO)N1[C@H](c3ccccc3)[C@H](c3ccccc3)OC(=O)[C@H]1[C@@H]2C(=O)N1CCCCCCC1`: the z-score in [1] is 2.97 (inactive); in [3], 0.999 (inactive); in [4], 0.57 (inactive); in test [5], 0.338 (inactive); in test [6], -0.122 (inactive); in test [7], 1.99. Also, the z-score in test [8] is -0.126 (inactive); in test [9], 0.201 (inactive); in [10], 1.19. In addition, the composite z-score in test [2] was determined as 2.81.

Regarding `COc1ccc([Si](C)(C)[C@H]2[C@H](CCn3cc([C@H](O)c4ccccc4)nn3)O[C@@]3(C(=O)N(Cc4ccc(N5C(=O)c6cccc7cccc5c67)cc4)c4ccccc43)[C@@H]2C)cc1`, the z-score in [1] was 0.0759 (inactive); in test [3], 1.97 (inactive); in [4], 0.485 (inactive); in test [5], 0.0591 (inactive); in [6], 0.646 (inactive); in test [7] it was 0.243. The z-score in [8] was 0.892 (inactive); in [9], 0.925 (inactive); in [10], 2.01. In [2], this molecule returned a composite z-score of 0.0091.

For `CN(C)CCCNC(=O)[C@@]1(c2ccc([N+](=O)[O-])cc2)CC(=O)N(CC23CC4CC(CC(C4)C2)C3)[C@@H]1c1ccc(CO)cc1I`, the z-score in [1] is -5.6 (inactive); in test [3] it was 11.4 (active); in [4], 2.32 (inactive); in test [5] it was -8.44 (active); in test [6] it was 0.352 (inactive); in test [7], -2.32. In addition, the z-score is -10.3 (active) in test [8], -5.46 (inactive) in test [9] and -7.32 in [10]. In test [2], this molecule registered a composite z-score of 0.198.

With `C=CCN1C(=O)[C@@]2(CCS(=O)(=O)c3ccccc3)N=C(c3ccc(OCCCO)cc3)O[C@H]2c2ccccc21`, the z-score in [1] is -0.135 (inactive); in [3], 29.9 (active); in [4], 25.2 (active); in [5] it was 1.73 (inactive); in test [6], 6.35 (inactive); in test [7] it was 1.06. The z-score in test [8] is -1.42 (inactive); in test [9] it was 1.35 (inactive); in [10] it was -0.428. The molecule further registered a composite z-score in test [2] of 0.235.

On to `COC(=O)c1nc2oc1CC[C@@H](CO)NC(=O)N(C)Cc1cnnn1C[C@H](Cc1ccccc1)NC2=O`, for which the z-score is 2.17 (inactive) in [1]; 1.23 (inactive) in test [3]; 0.656 (inactive) in [4]; 1.2 (inactive) in test [5]; 0.409 (inactive) in test [6]; 0.688 in test [7]. Moreover, the z-score is -0.524 (inactive) in [8], 1.35 (inactive) in test [9] and 0.371 in test [10]. In addition, in test [2], the composite z-score was -0.101.

Turning to `COc1ccc(CCNC(=O)[C@@]2(Sc3ccc(C)cc3)CC(=O)N(C3Cc4ccccc4C3)[C@@H]2c2ccc(CO)cc2)cc1`, the z-score in test [1] is -0.336 (inactive); in test [3], 4.53 (inactive); in test [4], -0.205 (inactive); in [5], -0.0174 (inactive); in test [6], -0.874 (inactive); in test [7], 1.66. The figures for the z-score in test [8], in [9] and in test [10] were -2.19 (inactive), -1.05 (inactive) and -4.9, respectively. Further, the composite z-score in [2] was 0.366.

`C#CCN([C@@H](Cc1ccc(O)cc1)C(=O)OC)[C@@H](/C=C/C1CC1)[C@H](O)Cc1ccccc1`: the z-score in test [1] was -1.08 (inactive); in test [3], 3.41 (inactive); in [4], 0.761 (inactive); in test [5], -0.824 (inactive); in [6] it was 0.353 (inactive); in test [7], -0.839. Besides, the z-score in [8] was 0.544 (inactive); in test [9], -0.606 (inactive); in test [10] it was -1.58. Moreover, in [2], the composite z-score is -0.294.

Regarding `O=C(CS)NCCCCCNC(=O)[C@@H]1C[C@@H]2C(=O)N3CCC[C@H]3C(=O)N2[C@@H]1c1cccc(OCCO)c1`, the z-score in test [1] is -1.26 (inactive); in test [3], 2.76 (inactive); in test [4] it was 0.465 (inactive); in [5], -0.87 (inactive); in test [6] it was 0.277 (inactive); in test [7], -0.645. For the same molecule, the z-score was 1.97 (inactive) in test [8], 0.231 (inactive) in [9] and -0.232 in test [10]. For the same molecule, the composite z-score in test [2] is -0.781.

Consider `O=C1c2ccccc2[C@](Cc2ccccc2I)(C(=O)NCC(F)(F)F)[C@H](c2ccc(CO)cc2)N1C1CCCCC1`, for which the z-score was 1.25 (inactive) in test [1]; 7.04 (inactive) in test [3]; 0.605 (inactive) in test [4]; 2 (inactive) in test [5]; 0.0361 (inactive) in test [6]; 0.175 in [7]. Besides, the z-score in [8] is -2.92 (inactive); in [9], 0.179 (inactive); in test [10], 1.69. The molecule also displayed a composite z-score in test [2] of 0.0686.
